# Laboratory results from the supplement of paper PMC11001985.
# Target: WLS (lysine site: K217) (UniProt Q5T9L3)
# Test: lysine labeling ratio R10:1 (500 µM / 50 µM probe), SILAC-ABPP in living cells; higher = lower intrinsic lysine reactivity toward the probe, active = 2 or less
# Settings: HeLa; probe concentrations 500 vs 50 µM
# Protocol: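 Living HeLa cells (SILAC light/heavy) in PBS at room temperature were labeled with 50 µM versus 500 µM of the lysine-reactive, reductant-cleavable probe OPA-S-S-alkyne (SILAC labeling time not stated). Probe-modified peptides were CuAAC-biotinylated, captured on neutravidin and eluted with DTT/IAA, then quantified by LC-MS/MS. R = median peptide ratio per lysine (500/50 µM), combined over 3 forward and 3 reverse SILAC replicates. Ratios are capped at 20; R < 2 = hyper-reactive.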
# WLS (lysine site: K217), sequence (Q5T9L3 whole entry): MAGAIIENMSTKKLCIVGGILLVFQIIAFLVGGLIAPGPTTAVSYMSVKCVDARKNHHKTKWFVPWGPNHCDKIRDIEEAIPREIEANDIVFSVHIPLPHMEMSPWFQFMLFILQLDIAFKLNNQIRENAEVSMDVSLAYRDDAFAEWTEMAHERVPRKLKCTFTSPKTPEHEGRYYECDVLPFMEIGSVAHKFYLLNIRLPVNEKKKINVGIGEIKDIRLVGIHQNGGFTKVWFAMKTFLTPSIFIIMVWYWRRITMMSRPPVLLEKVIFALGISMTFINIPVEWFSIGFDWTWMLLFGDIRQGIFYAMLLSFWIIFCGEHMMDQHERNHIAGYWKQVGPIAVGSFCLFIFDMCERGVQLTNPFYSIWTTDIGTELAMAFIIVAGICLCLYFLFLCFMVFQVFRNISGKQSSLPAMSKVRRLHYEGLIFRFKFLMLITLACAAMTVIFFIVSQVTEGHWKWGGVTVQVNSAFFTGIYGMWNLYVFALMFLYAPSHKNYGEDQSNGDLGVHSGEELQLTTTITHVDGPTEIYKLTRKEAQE
row,SMILES,lysine labeling ratio R10:1
1,C#CCNC(=O)CCSSCCC(=O)NCCc1ccc(C=O)c(C=O)c1,2.13 (inactive)
